Source: PubChem BioAssay
Shown are actives, neighbours in structure and some others; about 0.51% of the full set was active somewhere.
AddAB inh = growth inhibition of E. coli expressing H. pylori AddAB, primary screen, AddAB inhibitor project, absorbance; inhibition, % at 11.9 µM; hit rate 0.29% among 330,000; AID 435030, 2010; in the data active means inhibition above about 12%;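 further: 0% = vehicle wells of infected cells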
Tat transport = E. coli Tat export inhibitors, primary screen, MC4100, TorA-mCherry reporter, fluorescence, single point; inhibition, % at 10 µM; hit rate 0.036% among 340,000; AID 488895, 2010;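 active means mean replicate inhibition at least 50% and at least half of replicates individually reaching 50%; inconclusive means only one of the two criteria met; inactive means neither criterion met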;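 further: exported cargo escapes ClpAP degradation while cytoplasmic cargo is degraded and loses fluorescence; 0% = median of neutral control wells and 100% = median of NaSCN control wells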
E coli growth-1 = E. coli V3065 growth inhibition, primary screen, counter-screen for AddAB inhibitor project, absorbance, OD600; inhibition, % at 11.9 µM; 18 h; hit rate 0.27% among 330,000; AID 449728, 2010;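 active means inhibition above the campaign's mean inhibition across all tested compounds plus 3 SD, cut at about 9.9% in these data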;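 further: uninfected addAB+ strain grown without phage in ampicillin broth; 0% = DMSO wells and 100% = ciprofloxacin 0.95 µg/ml wells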
E coli growth-2 = E. coli growth inhibition, primary screen, OD600; Escherichia coli growth, 23 h; active compounds read low; OD600 absorbance (concentration not given with the values); hit rate 0.21% among 330,000; AID 1053175, 2014;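 active means OD600 absorbance below the run mean of sample wells minus 3.6 SD, in any replicate, cut at about 0.56 in these data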
phage Ecoli inh = growth loss of phage-infected E. coli, primary screen, RecBCD inhibitor project, absorbance, with phage, HTS. inhibition, % at 11.9 µM. AID 651602, 2012. hit rate 0.26% among 360,000; in the data active means inhibition above about 11%
AddAB confirm = growth loss of phage-infected E. coli expressing H. pylori AddAB, confirmation, AddAB inhibitor project, absorbance, E. coli V3065, T4 phage, triplicate; inhibition, % at 11.9 µM; hit rate 64% among 880; AID 488942, 2010; shares compounds with AddAB inh; OD; T4 phage with gene 2 nonsense mutations;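 active means mean inhibition above a set limit taken from the earlier primary screen, cut at about 13% in these data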;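 further: higher means less bacterial growth since AddAB block lets phage replicate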
RecBCD counter = growth loss of RecBCD+ E. coli with mutant T4 phage, counter-screen for AddAB inhibitor project, absorbance, V66 E. coli. shares compounds with AddAB inh. OD growth. inhibition, % at 11.9 µM. hit rate 73% among 880. AID 488955, 2010;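 active means mean inhibition above the mean of solvent-only control wells plus 3 SD, cut at about 4% in these data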;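 further: optical density read after an 18 h incubation at 37 °C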
bact viab count = bacterial viability inhibition counter-screen, confirmation, counter-screen for AddAB inhibitor project, absorbance. shares compounds with AddAB inh. absorbance (AddAB counterscreen). inhibition, % at 11.9 µM. hit rate 35% among 880; in the data active means inhibition above about 25%
An asterisk follows results filed as active; u = inconclusive; x = no result shown.

SMILES | AddAB inh | Tat transport | E coli growth-1 | E coli growth-2 | phage Ecoli inh | AddAB confirm | RecBCD counter | bact viab count
O=C(NN=C/C=C/c1ccccc1)NC1CCCCC1 | x | x | x | 0.641 | x | x | x | x
Cc1cc2cc(CNS(=O)(=O)N(C)C)ccc2[nH]1 | 34.4* | 2.4 | 26.1* | 0.785 | 2.4 | -1.1 | -0.9 | -2.9
C/C(=N\OCc1nc2ccccc2c(=O)n1/N=C/c1cc([N+](=O)[O-])ccc1O)c1ccccc1 | 12.6* | -4.5 | 8.7 | x | 2.7 | -1.6 | 2.2 | 0.2
Cc1ccc(S(=O)(=O)N/N=C\c2ccc([N+](=O)[O-])o2)cc1 | 17.8* | -5.4 | 13.5* | x | 7.2 | 101.9* | 9.5* | 54.2*
C#CCOCCOCCOCCNc1nc(N2CCN(C(=O)C(CCC(=O)O)n3cc(C(N)C(C)CC)nn3)CC2)nc(N2CCN(C(=O)C(C(C)CC)n3cc(C(N)CO)nn3)CC2)n1 (stereo unspecified) | x | x | x | 0.701 | x | x | x | x
Cc1cccc(NC(=O)c2ccc([N+](=O)[O-])o2)c1C | 2.8 | -6.4 | 3.2 | 0.702 | 4.4 | x | x | x
COc1ccc(C(NC(C)=O)c2ccc3cccnc3c2O)c(OC)c1 (stereo unspecified) | 12.3* | 15.9 | 3.4 | 0.744 | x | 6.8 | 6.8* | 1.9
CCCCn1nnnc1SCC(=O)c1cc(Cl)ccc1OC | 3.6 | 9.9 | -3.0 | 0.715 | -0.5 | x | x | x
COc1ccc(NC=CC(=O)c2ccc(Oc3ncccn3)cc2)cc1 | x | x | x | 0.685 | x | x | x | x
O=[N+]([O-])c1ccc(/C=N\NS(=O)(=O)c2ccc(F)cc2)o1 | 92.7* | -9.2 | 20.1* | x | 10.7 | 98.9* | 8.0* | 53.9*
CCN1C(=O)C2C(c3ccc(Cl)cc3)N3C(=O)CN(CCOC)C(=O)[C@@]3(Cc3ccccc3)C2C1=O (stereo partly specified) | x | x | x | 0.682 | x | x | x | x
Cc1cnc(CNC(=O)c2ccc3oc(C(C)C)nc3c2)[nH]1 | 3.8 | 13.2 | 3.5 | 0.7 | 3.7 | x | x | x
Cc1ccc(-c2nnc(SCC(=O)NN=Cc3ccc(C)s3)n2-c2ccccc2)cc1 | x | x | x | 0.713 | x | x | x | x
O=C(CNc1cccc2ccccc12)N/N=C/c1ccc([N+](=O)[O-])o1 | 13.7* | -20.7 | 2.5 | x | 3.1 | 35.5* | 2.9 | 6.3
CC(C)(C)Nc1ncnc2sc(-c3ccccc3)cc12 | 3.4 | -3.8 | 0.8 | 0.639 | 5.6 | x | x | x
Cc1ccc(S(=O)(=O)Nc2ccc3c(c2)CC(=O)N(C(C)CO)CC(C)C(CN(C)Cc2ccc(-c4ccccc4)cc2)O3)cc1 (stereo unspecified) | x | x | x | 0.72 | x | x | x | x
CC1c2cccc(O)c2C(O)=C2C(=O)[C@]3(O)C(O)=C(C(N)=O)C(=O)C(N(C)C)C3C(O)C21 (stereo partly specified) | x | x | x | 0.0645* | x | x | x | x
O=C(NN=C/C(Br)=C\c1ccccc1)c1ccc2nc[nH]c2c1 | x | x | x | 0.649 | x | x | x | x
O=C(Nc1ccc2[nH]c(=O)[nH]c2c1)c1ccc([N+](=O)[O-])o1 | 18.2* | -9.9 | 19.3* | 0.644 | 7.3 | 57.1* | 9.0* | 23.6
CCCc1c(C)nc2ccc(OC)cc2c1SCCC(=O)O | 15.5* | -5.5 | -0.7 | 0.683 | 0.1 | 1.6 | 0.5 | -2.3
COc1ccccc1C(=O)N/C(=C\c1ccccc1)C(=O)NC(C)C(=O)O (stereo unspecified) | 96.8* | -0.7 | 71.5* | x | 1.1 | 0.7 | -1.3 | -3.5
CCOc1cc(N)c(Cl)cc1C(=O)NCC1CN(Cc2ccc(F)cc2)CCO1 (stereo unspecified) | 98.6* | 2.8 | 92.5* | 0.0635* | 5.0 | 101.0* | 11.6* | 97.9*
CCOC(=O)C1C2COc3ccc(C)cc3C2N2C(=O)C(C)NC(=O)[C@@]12C (stereo partly specified) | x | x | x | 0.651 | x | x | x | x
Cc1cc(Cl)ccc1NC(=S)NCc1ccccc1Cl | 15.7* | 4.2 | 5.8 | 0.645 | 0.6 | 15.0* | 14.8* | 13.6
CC(CO)NC(=O)C(C)C1C[C@@]1(C)C(NC(=O)OCc1ccccc1)c1ccccc1 (stereo partly specified) | x | x | x | 0.654 | x | x | x | x
O=C(C=Cc1ccco1)NC(=S)Nc1cc(C(F)(F)F)ccc1N1CCOCC1 | x | x | x | 0.652 | x | x | x | x
COc1cccc(/C=N/Nc2cc(-n3nc(C)cc3-c3ccccc3)ncn2)c1O | 18.4* | -6.2 | 16.9* | x | 6.7 | 9.7 | 8.8* | 6.4
